In PubChem BioAssay AID1508601 (ICCB-Longwood Screening Facility, Harvard Medical School, 2020):
“And” between values parts separate entries of the source, which are not always exact repeats. Equal values may be shown once. The whole screen tested about 5,700 compounds, of which about 85 (1%) were called active. Cut-off read from the data, not from the text of the source: active = p53-positive nuclei above about 36% (passing the limit was not always enough); inactive = the rest. Many of the other results were omitted from the sample, so actives are more common in it than they were.

How the values were obtained:
[1] = p53 stabilisation in HPV-positive human cells, imaging, p53-positive nuclei imaging, 24 h, 48 h (AID 1508601); conditions: 24/48 h
[2] = biological target: Cellular tumor antigen p53 (Homo sapiens) (UniProt P04637); assay: as above; conditions: 24/48 h, stronger effect = higher value
Sequence of Cellular tumor antigen p53 (Homo sapiens) (P04637 whole entry, looked up): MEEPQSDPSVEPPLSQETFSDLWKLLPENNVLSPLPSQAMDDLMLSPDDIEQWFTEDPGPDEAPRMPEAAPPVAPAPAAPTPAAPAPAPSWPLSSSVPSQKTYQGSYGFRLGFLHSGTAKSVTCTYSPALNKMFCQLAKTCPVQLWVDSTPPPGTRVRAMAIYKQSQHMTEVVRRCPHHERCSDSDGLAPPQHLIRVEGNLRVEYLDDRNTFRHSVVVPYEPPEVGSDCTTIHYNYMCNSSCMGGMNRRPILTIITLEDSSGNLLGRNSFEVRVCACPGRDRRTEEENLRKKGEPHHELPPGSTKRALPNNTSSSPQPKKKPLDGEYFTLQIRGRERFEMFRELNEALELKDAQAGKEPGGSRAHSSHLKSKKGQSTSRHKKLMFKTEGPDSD

[3] = measured here: cell number at 24 h, Library stock concentration: 80 uM
[4] = measured here: cell number at 24 h, Library stock concentration: 400 uM
[5] = measured here: cell number at 24 h, Library stock concentration: 2 mM
[6] = measured here: cell number at 24 h, Library stock concentration: 10 mM
[7] = measured here: cell number at 48 h, Library stock concentration: 80 uM
[8] = measured here: cell number at 48 h, Library stock concentration: 400 uM
[9] = measured here: cell number at 48 h, Library stock concentration: 2 mM
[10] = measured here: cell number at 48 h, Library stock concentration: 10 mM
[11] = Library stock concentration: 80 uM
[12] = Library stock concentration: 400 uM
[13] = Library stock concentration: 2 mM
[14] = Library stock concentration: 10 mM
[15] = measured here: p53 positive nuclei at 24 h, Library stock concentration: 80 uM
[16] = measured here: p53 positive nuclei at 24 h, Library stock concentration: 400 uM
[17] = measured here: p53 positive nuclei at 24 h, Library stock concentration: 2 mM
[18] = measured here: p53 positive nuclei at 24 h, Library stock concentration: 10 mM
[19] = measured here: cell number at 24 h, Library stock concentration: 3.33 mM
[20] = measured here: cell number at 48 h, Library stock concentration: 3.33 mM
[21] = Library stock concentration: 3.33 mM
[22] = measured here: p53 positive nuclei at 24 h, Library stock concentration: 3.33 mM
[23] = measured here: cell number at 24 h, Library stock concentration: 46 uM
[24] = measured here: cell number at 24 h, Library stock concentration: 278 uM
[25] = measured here: cell number at 24 h, Library stock concentration: 1.67 mM
[26] = measured here: cell number at 48 h, Library stock concentration: 46 uM
[27] = measured here: cell number at 48 h, Library stock concentration: 278 uM
[28] = measured here: cell number at 48 h, Library stock concentration: 1.67 mM
[29] = Library stock concentration: 46 uM
[30] = Library stock concentration: 278 uM
[31] = Library stock concentration: 1.67 mM
[32] = measured here: p53 positive nuclei at 24 h, Library stock concentration: 46 uM
[33] = measured here: p53 positive nuclei at 24 h, Library stock concentration: 278 uM
[34] = measured here: p53 positive nuclei at 24 h, Library stock concentration: 1.67 mM

For `CS(=O)(=O)c1ccc(C(CC2CCCC2)C(=O)Nc2nccs2)cc1` (configuration not stated), the nuclei count, normalised [1, 3] was 117%, the nuclei count, normalised [1, 4] was 108% and the nuclei count, normalised [1, 5] was 110%. The nuclei count, normalised [1, 6] was 109%, the nuclei count, normalised [1, 7] was 110% and the nuclei count, normalised [1, 8] was 104%. For the same molecule, the nuclei count, normalised [1, 9] was 100%, the nuclei count, normalised [1, 10] was 106% and the p53-positive nuclei, normalised [2, 11] was 0.258% (inactive). The p53-positive nuclei, normalised [2, 12] was 0.124% (inactive), the p53-positive nuclei, normalised [2, 13] was 0.01% (inactive) and the p53-positive nuclei, normalised [2, 14] was -0.00666% (inactive). The p53-positive nuclei, normalised [2, 15] was -0.031%, the p53-positive nuclei, normalised [2, 16] was -0.122% and the p53-positive nuclei, normalised [2, 17] was 0.0254%. The p53-positive nuclei, normalised [2, 18] was -0.0737%.
With `O=C(NN=Cc1ccc(O)c(O)c1)c1cc2ccccc2cc1O` the nuclei count, normalised [1, 19] was 108%, the nuclei count, normalised [1, 20] was 99.5% and the p53-positive nuclei, normalised [2, 21] was 0.0529% (inactive). The p53-positive nuclei, normalised [2, 22] was -0.25%.
Work on `CCOC(=O)NC1CCC2C(C1)CC1C(=O)OC(C)C1C2C=Cc1ccc(-c2cccc(F)c2)cn1` (configuration not stated) yielded a nuclei count, normalised [1, 23] of 115%, a nuclei count, normalised [1, 24] of 108% and a nuclei count, normalised [1, 25] of 101%. The nuclei count, normalised [1, 6] was 105%, the nuclei count, normalised [1, 26] was 117% and the nuclei count, normalised [1, 27] was 109%. For the same molecule, the nuclei count, normalised [1, 28] was 107%, the nuclei count, normalised [1, 10] was 107% and the p53-positive nuclei, normalised [2, 29] was -0.0807% (inactive). The p53-positive nuclei, normalised [2, 30] was -0.17% (inactive), the p53-positive nuclei, normalised [2, 31] was 0.0724% (inactive) and the p53-positive nuclei, normalised [2, 14] was -0.166% (inactive). The p53-positive nuclei, normalised [2, 32] was -0.0891%, the p53-positive nuclei, normalised [2, 33] was -0.151% and the p53-positive nuclei, normalised [2, 34] was -0.079%. It also gave a p53-positive nuclei, normalised [2, 18] of 0.188%.
In the case of `Nc1ccccc1NC(=O)c1ccc(CNC(=O)OCc2cccnc2)cc1`, the nuclei count, normalised [1, 23] is reported as 96%, the nuclei count, normalised [1, 3] is reported as 114% and the nuclei count, normalised [1, 24] is reported as 104%. The nuclei count, normalised [1, 4] was 118%, the nuclei count, normalised [1, 25] was 107% and the nuclei count, normalised [1, 5] was 124%. The nuclei count, normalised [1, 19] was 104%, the nuclei count, normalised [1, 6] was 90.8% and 96% and the nuclei count, normalised ([1]; measured here: cell number at 24 h, concentration not given here) was 107%. For the same molecule, the nuclei count, normalised [1, 26] was 96.3%, the nuclei count, normalised [1, 7] was 103% and the nuclei count, normalised [1, 27] was 103%. It also gave a nuclei count, normalised [1, 8] of 100%, a nuclei count, normalised [1, 28] of 95.3% and a nuclei count, normalised [1, 9] of 101%. For the same molecule, the nuclei count, normalised [1, 20] was 88.9%, the nuclei count, normalised [1, 10] was 58% and 57.5% and the nuclei count, normalised ([1]; measured here: cell number at 48 h, concentration not given here) was 103%. The p53-positive nuclei, normalised [2, 29] was -0.0533% (inactive), the p53-positive nuclei, normalised [2, 11] was -0.489% (inactive) and the p53-positive nuclei, normalised [2, 30] was -0.145% (inactive). The p53-positive nuclei, normalised [2, 12] was -0.1% (inactive), the p53-positive nuclei, normalised [2, 31] was 3.54% (inactive) and the p53-positive nuclei, normalised [2, 13] was 0.00969% (inactive). For the same molecule, the p53-positive nuclei, normalised [2, 21] was 0.482% (inactive), the p53-positive nuclei, normalised [2, 14] was 17.1% (inactive) and 14.2% (inactive) and the p53-positive nuclei, normalised ([2]; concentration not given here) was 0.78% (inactive). For the same molecule, the p53-positive nuclei, normalised [2, 32] was 0.084%, the p53-positive nuclei, normalised [2, 15] was -0.0702% and the p53-positive nuclei, normalised [2, 33] was -0.207%. The p53-positive nuclei, normalised [2, 16] was 0.0634%, the p53-positive nuclei, normalised [2, 34] was 5.23% and the p53-positive nuclei, normalised [2, 17] was 0.00201%. The p53-positive nuclei, normalised [2, 22] was 0.899%, the p53-positive nuclei, normalised [2, 18] was 34.2% and 14.9% and the p53-positive nuclei, normalised ([2]; measured here: p53 positive nuclei at 24 h, concentration not given here) was 0.224%.
Work on `Nc1ccccc1NC(=O)c1ccc(CNc2nccc(-c3cccnc3)n2)cc1` yielded a nuclei count, normalised [1, 3] of 128%, a nuclei count, normalised [1, 4] of 124% and a nuclei count, normalised [1, 5] of 125%. It also gave a nuclei count, normalised [1, 19] of 42.1%, a nuclei count, normalised [1, 6] of 49.9% and a nuclei count, normalised [1, 7] of 109%. The nuclei count, normalised [1, 8] was 107%, the nuclei count, normalised [1, 9] was 98.1% and the nuclei count, normalised [1, 20] was 30.1%. The nuclei count, normalised [1, 10] was 29.3%, the p53-positive nuclei, normalised [2, 11] was 8% (inactive) and the p53-positive nuclei, normalised [2, 12] was 0.396% (inactive). The p53-positive nuclei, normalised [2, 13] was 1.82% (inactive), the p53-positive nuclei, normalised [2, 21] was 23.5% (inactive) and the p53-positive nuclei, normalised [2, 14] was 83.5% (active). It also gave a p53-positive nuclei, normalised [2, 15] of 4.97%, a p53-positive nuclei, normalised [2, 16] of 0.046% and a p53-positive nuclei, normalised [2, 17] of 0.551%. It also gave a p53-positive nuclei, normalised [2, 22] of 10.3% and a p53-positive nuclei, normalised [2, 18] of 87.6%.
With `Cc1ccc(NC(=O)c2ccc(CN3CCN(C)CC3)cc2)cc1Nc1nccc(-c2cccnc2)n1` the nuclei count, normalised [1, 3] was 114%, the nuclei count, normalised [1, 4] was 85.7% and the nuclei count, normalised [1, 5] was 91%. The nuclei count, normalised [1, 19] was 99% and 103%, the nuclei count, normalised [1, 6] was 87.2% and the nuclei count, normalised [1, 7] was 112%. The nuclei count, normalised [1, 8] was 84.9%, the nuclei count, normalised [1, 9] was 92.2% and the nuclei count, normalised [1, 20] was 99.2% and 104%. The nuclei count, normalised [1, 10] was 87.9%, the p53-positive nuclei, normalised [2, 11] was 0.0518% (inactive) and the p53-positive nuclei, normalised [2, 12] was 0.00427% (inactive). The p53-positive nuclei, normalised [2, 13] was -0.0247% (inactive), the p53-positive nuclei, normalised [2, 21] was -0.686% (inactive) and -0.212% (inactive) and the p53-positive nuclei, normalised [2, 14] was -0.182% (inactive). It also gave a p53-positive nuclei, normalised [2, 15] of 0.0696%, a p53-positive nuclei, normalised [2, 16] of 0.334% and a p53-positive nuclei, normalised [2, 17] of 0.0437%. For the same molecule, the p53-positive nuclei, normalised [2, 22] was -0.375% and -0.356% and the p53-positive nuclei, normalised [2, 18] was -0.0433%.
